Screening results (PubChem)
Compounds with a hit are over-represented: about 2.7% of the library has one in this group of screens.
GLP-1R agonist: agonists of human GLP-1 receptor | P43220 | HEK293 GLP-1R CRE-luciferase, luminescence, 4-6 h; cells express a hypersensitive GLP-1R form | Potency, µM (series often up to 45.6 µM), for the others: at the highest dose activation, usual class: activators | 0.007% of 380,000 active | AID 624172; note: % of control where 0% means no effect
Target sequence (P43220 whole entry, looked up): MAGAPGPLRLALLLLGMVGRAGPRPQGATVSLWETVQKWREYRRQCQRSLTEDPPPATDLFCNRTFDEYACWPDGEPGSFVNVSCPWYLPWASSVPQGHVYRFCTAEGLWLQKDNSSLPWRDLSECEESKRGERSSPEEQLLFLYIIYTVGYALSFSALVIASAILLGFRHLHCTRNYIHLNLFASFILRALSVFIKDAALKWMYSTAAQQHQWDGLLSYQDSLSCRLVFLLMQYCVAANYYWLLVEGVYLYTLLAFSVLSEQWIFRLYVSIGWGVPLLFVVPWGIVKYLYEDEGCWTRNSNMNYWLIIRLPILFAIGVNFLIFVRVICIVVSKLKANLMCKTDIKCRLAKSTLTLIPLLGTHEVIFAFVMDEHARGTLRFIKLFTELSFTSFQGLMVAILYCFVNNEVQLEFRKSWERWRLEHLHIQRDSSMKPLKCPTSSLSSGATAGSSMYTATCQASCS
GLP1R cytotox: cytotoxic in the GLP-1 receptor inverse agonist counter-screen. 0.13% of 410,000 active. AID 624418. HEK293 cAMP-luciferase reporter cells, luminescence, 24 h. Potency, µM (titrated, usually from 38.3 µM), without a hit: at the highest dose activity change, negative = inhibition, most hits filed as inhibitors;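 note: loss of luciferase light is scored as toxicity; % is set by controls: 0 for no effect and ±100 for the full control effect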
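Luminescence readout: signal drop marks cytotoxicity. Plated cells grew 12 h at 37 °C, 5% CO2, received 23 nL compound for 24 h, then got luciferase reagent, read after 12 min at RT.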
GLP-1R inv ag: GLP-1 receptor (human) inverse agonism; P43220; 1.6% of 410,000 active; HEK293 GLP-1R CRE-luciferase, luminescence, 24 h; GLP-1R form is constitutively active; Potency, µM (titrated, usually from 38.3 µM), without a hit: at the top dose activity change, negative = inhibition, most hits filed as inhibitors; note: % is set by controls: 0 for no effect and ±100 for the full control effect; nearly all actives have a fitted effect of over 55% in size
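Cells are plated, allowed 12 hours at 37 deg C, then treated with compounds for 24 hr before luciferase detection reagent is added and luminescence is read after 12 min at room temperature. The HEK293 line carries constitutively active GLP-1R with a cAMP-responsive reporter.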
BRCA1 expr up: BRCA1 expression activation | MCF7-BRCA1-FFLuc reporter, luminescence, 48 h; response scale: scaled: vehicle 0%, 10 µM genistein 100% | Potency, µM (top dose mostly 46.1 µM), for the others: top-dose activation, usual class: activators | 1.1% of 380,000 active | AID 624202; note: nearly all actives have a fitted effect of over 80% in size
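MCF7-BRCA1-FFLuc cells, 2000/well in phenol-red-free MEM, attached 2 h then treated 48 h at 37 C. Luciferase luminescence read 15 min after reagent; normalized to genistein maximum activation (10microM) and DMSO, concentration-response fitted.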
Integrin act MD: activators of alpha7 integrin expression for muscular dystrophy. alpha7betagal myoblasts, beta-gal FDG fluorescence, 48 h. Potency, µM (doses to about 38.3 µM), for inactives: at the top dose activation, usual class: activators. 0.064% of 350,000 active. AID 624291;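 note: 100% = response of the positive control SU9516; nearly all actives have a fitted effect of over 60% in size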
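Alpha7betagal+/- myoblasts (passage 13) were plated 16-24 hr, then exposed to compounds (1:260 dilution of DMSO stock) for 48 hours at 37C. After MPER lysis, β-galactosidase reporter activity was read as FDG fluorescence (ex 480/em 540) after 30 minutes.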
Numbers without * were called inactive; ? = inconclusive; · = not tested or not shown; [ ] = remark or other dose. Calls come from the whole dose curve; as a rule, active = well fitted curve in the direction sought with a large enough effect; inconclusive = small, poorly fitted or top-dose-only effect, or another doubt; inactive = no such curve, though single readings can be large; an effect the other way counts as inactive or inconclusive. Potency is the fitted concentration of half-maximal effect.

SMILES	GLP-1R agonist	GLP1R cytotox	GLP-1R inv ag	BRCA1 expr up	Integrin act MD
O=C(NCc1ccccc1Cl)c1ccc(CSc2nc3ccncc3[nH]2)cc1	8%	-4%	10µM*	0%	5%
Oc1ccc(-c2nc3ccccn3c2Nc2ccc3c(c2)OCCO3)cc1	·	-4%	-9%	·	·
Cc1ccc(C)c(N2CCN(C(=O)c3cc(S(=O)(=O)N4CCCCC4)cn3C)CC2)c1	-3%	0%	-11%	-3%	·
O=C(NCc1ccc(F)cc1Cl)c1ccc(CSCc2ccccc2Cl)o1	·	0%	?	·	·
Cc1ccccc1NC1=C/C(=N\S(=O)(=O)c2ccc(C(=O)O)cc2)c2ccccc2C1=O	-2%	?	8.9µM*	-99%	-69%
CCCCCNC(=O)c1cccc(S(=O)(=O)N2CC3(C)CC2CC(C)(C)C3)c1 (stereo not given)	2%	-10%	6.3µM*	-55%	-38%
O=C(Nc1nnc([C@@H]2C[C@H](O)[C@@H](CO)O2)s1)c1cccc2ccccc12	-3%	8%	17%	8.9µM*	·
COc1ccc(-c2nnc(SC(C)C(=O)Nc3ccc4c(c3)OCCO4)o2)cc1 (stereo not given)	8%	-19%	68%	10µM*	25%
Oc1ccccc1-c1nnc(COc2ccccc2)o1	8%	3%	5%	60%	8%
CCc1cnc2ccccc2c1/C=C/c1ccc(N(C)C)cc1	·	·	·	-58%	·
CCCOc1ccc(C(=O)N(Cc2ccc(Cl)cc2)Cc2ccco2)cc1	·	1%	?	·	·
CC(Oc1cccc(Cl)c1)C(=O)Nc1cc(Cl)ccc1N1CCOCC1 (stereo not given)	12%	-1%	13µM*	-49%	6%
Cc1ccc(Cn2c(SCc3ccc(C(=O)N4CCCCCC4)cc3)nc3ccncc32)cc1	·	-1%	?	·	·
CCn1nc(NS(=O)(=O)c2ccc(F)cc2)c2cc3cccc(C)c3nc21	-6%	-4%	10µM*	-9%	9%
Cc1ccc(C(CC(=O)NCCCN(C)C)c2ccc(OC(C)C)cc2)cc1 (stereo not given)	8%	-17%	11µM*	-3%	-71%
O=C(NCc1ccco1)c1ccc2ccccc2c1	1%	0%	3%	11µM*	-4%
O=C(CSc1ncccn1)Nc1ccc2[nH]c(=O)[nH]c2c1	-7%	12%	21%	-9%	11%
Oc1ccc(Cl)c2cccnc12	-2%	7%	10µM*	-64%	-32%
CC(C)Oc1ccc(Nc2ncnc3ccccc23)cc1	4%	-2%	?	2.5µM*	?
O=C(CCN1C(=O)/C(=C\C=C\c2ccccc2)SC1=S)Nc1cccc(C(=O)O)c1	-1%	-29%	149%	6.3µM*	6%
COc1ccc(N2CCN(C(=O)c3cc(-c4ccc(C)c(F)c4)on3)CC2)cc1	·	19%	0%	·	·
COc1cc(NC(=O)N2CCC(CN3CCCC3)CC2)cc(OC)c1OC	·	-9%	5%	·	·
Cc1ccc(-c2nn(-c3cccc(F)c3)cc2CN2CCN(c3ccccn3)CC2)o1	-1%	5%	10µM*	-38%	5%
Cc1ccc(NC(=S)N(CCC(C)C)C(C)c2ccncc2)c(Cl)c1 (stereo not given)	13%	-8%	10µM*	-56%	10%
O=C(CSc1nc2c([nH]c3ccccc32)c(=O)n1-c1ccc(Cl)cc1)NC1CCCCC1	-6%	8%	11%	-4%	·
SMILES	GLP-1R agonist	GLP1R cytotox	GLP-1R inv ag	BRCA1 expr up	Integrin act MD
CC(C)COCc1ccc(O)c2ncccc12	-1%	?	4µM*	-79%	-64%
COc1cc(Cl)c(C)cc1NC(=O)c1cc2c(Cl)nc3ccc(C)cc3c2s1	·	0%	13%	·	·
CCCCC(=O)Nc1cnc(NC(=O)c2ccco2)cc1C	18%	10%	20%	11µM*	-15%
C=CCn1c(Cc2ccccc2)n[nH]c1=S	2%	13%	14%	6%	-2%
O=S(=O)(c1ccc(-c2nc3ccccc3s2)cc1)N1CCCC1	-14%	-7%	44%	2.5µM*	-5%
CCN(c1ccccc1)S(=O)(=O)c1ccc(Cl)nc1	1%	-4%	0%	-18%	1%
C/C1=C2/[N-]C(C(CC(N)=O)[C@@]2(C)CCC(=O)NCC(C)OP(=O)([O-])O[C@H]2[C@@H](O)[C@@H](n3cnc4cc(C)c(C)cc43)O[C@@H]2CO)[C@]2(C)N=C(/C(C)=C3N=C(/C=C4N=C1C(CCC(N)=O)C\4(C)C)[C@@H](CCC(N)=O)[C@]\3(C)CC(N)=O)[C@@H](CCC(N)=O)[C@]2(C)CC(N)=O.CC(=O)O.[Co] (stereo not given in full)	-7%	·	·	·	·
O=C(Nc1ccccc1)c1ccc(Br)o1	24%	-6%	13%	2%	11%
Cc1cccc(N2CCN(C(=O)Nc3ccc(F)cc3)CC2C)c1 (stereo not given)	·	13%	?	·	·
COc1ccc(-c2cc3nc(C)c(CCC(=O)Nc4ccc(F)cc4F)c(C)n3n2)c(OC)c1	-3%	-2%	-3%	20%	·
Cn1cc(S(=O)(=O)c2ccc(Cl)cc2)c(=O)c2cc(F)c(N3CCOCC3)cc21	·	8%	13%	·	·
O=S(=O)(Nc1ccc(Cc2ccncc2)cc1)c1ccc(Cl)c(Cl)c1	1%	10µM*	-1%	-25%	22%[7.66 µM]
COc1ccc(NC(=O)c2sccc2C)c([N+](=O)[O-])c1	8%	-23%	25%	11µM*	15%
COc1ccc(CN2CCN(Cc3ccc(C(F)(F)F)cc3)CC2)c(OC)c1	19%	-17%	11µM*	-42%	-67%
Cc1ccc(C(=O)NC(=S)N(C)C2CCCCC2)cc1	2%	-20%	21%	8.9µM*	-17%
CCOC(=O)c1ccc(-c2ccc3c(c2)CCC3)nc1C	10%	3%	1%	10µM*	5%
c1ccc(Cn2cc(CN3CCCCO3)c(-c3ccc4c(c3)OCO4)n2)cc1	3%	-9%	11µM*	-17%	0%
CC(C)(C)c1cc(NC(=O)COC(=O)c2ccccc2)n(-c2ccccc2)n1	4%	3%	?	-1%	2%
Cc1ccc(-n2nc(C(=O)Nc3ccc(Cl)cn3)c3c4ccccc4n(C)c3c2=O)cc1	·	-8%	1%	·	·
Fc1ccc(/C=N/NC(=S)NCCc2ccccc2)cc1F	23%	13µM*	?	41%	6%
Cc1noc(/C=C/c2ccccc2F)c1S(=O)(=O)N1CCC(C(=O)Nc2ccc(C#N)cc2)CC1	·	-1%	?	·	·
Nc1nonc1-n1nnc(C(=O)N/N=C/c2ccc(OCc3cccc(Cl)c3)cc2)c1CN1CCCCC1	1%	-3%	9%	2.5µM*	-28%
CCOc1ccc(NC(=O)C2C3CCC4C(CCC32)C4(Cl)Cl)cc1 (stereo not given)	-4%	-23%	7.1µM*	48%	?
